# Shown is part of a subset that was picked to be rich in the strongest signals.
# B1: LBL-152 (Laetiporus bicolor), B0D650 (protein)
# chain: MSNEYNPPLGIAFRLCGLASDRVLFSRVSPSPEVFHHPKSEVYPDQWFVAIPGSGQNAGCYAIKSKNTGKVLFSRMSPDPRVGHIDGDGKYPDNWFKFEAGSGKYAGYFRLRAVASDTVLVSRTSTGTDTQVINYPATSAKYDDQYFTILFDHHHHHH
# B2: Malectin (Xenopus laevis), Q6INX3 (protein)
# chain: SGLADKVIWAVNAGGESHVDVHGIHYRKDPLEGRVGRASDYGMKLPILRSNPEDQVLYQTERYNEDSFGYDIPIKEEGEYVLVLKFAEVYFAQSQQKVFDVRVNGHTVVKDLDIFDRVGHSTAHDEIIPISIKKGKLSVQGEVSTFTGKLSVEFVKGYYDNPKVCALFIMKGTADDVPMLQPHPGLE
# Key:
# Test in all cases: glycan array binding signal (z-score within array); higher = stronger binding
# Conditions in all cases: glycan notation: IUPAC condensed, linker removed
# [1] = biological target: Fuc(a1-2)Gal
# In short: (§1)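 The Consortium for Functional Glycomics database supplied 3228 glycan arrays, of which those lacking an available protein sequence were dropped. The binding signal, a within-array Z-score, was averaged across arrays of the same protein sequence and across linkers. Negative scores can be read as non-binding.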
# [2] = biological target: Fuc(a1-2)Gal(b1-3)GalNAc(b1-3)Gal
# In short: as §1
# [3] = biological target: Fuc(a1-2)Gal(b1-4)[Fuc(a1-3)]GlcNAc
# In short: as §1
# [4] = biological target: Fuc(a1-2)Gal(b1-4)[Fuc(a1-3)]GlcNAc(b1-2)Man(a1-3)[Fuc(a1-2)Gal(b1-4)[Fuc(a1-3)]GlcNAc(b1-2)Man(a1-6)]Man(b1-4)GlcNAc(b1-4)[Fuc(a1-6)]GlcNAc
# In short: as §1
# [5] = biological target: Fuc(a1-2)[Gal(a1-3)]Gal
# In short: as §1
# [6] = biological target: Fuc(a1-2)[Gal(a1-3)]Gal(b1-3)GlcNAc(b1-6)GalNAc
# In short: as §1
# [7] = biological target: Fuc(a1-2)[Gal(a1-3)]Gal(b1-4)GlcNAc(b1-2)Man
# In short: as §1
# [8] = biological target: Fuc(a1-2)[GalNAc(a1-3)]Gal
# In short: as §1
# [9] = biological target: Fuc(a1-2)[GalNAc(a1-3)]Gal(b1-4)Glc
# In short: as §1
# [10] = biological target: Fuc(a1-2)[GalNAc(a1-3)]Gal(b1-4)GlcNAc
# In short: as §1
# [11] = biological target: Fuc(a1-2)[GalNAc(a1-3)]Gal(b1-4)GlcNAc(b1-2)Man(a1-3)[Fuc(a1-2)[GalNAc(a1-3)]Gal(b1-4)GlcNAc(b1-2)Man(a1-6)]Man(b1-4)GlcNAc(b1-4)[Fuc(a1-6)]GlcNAc
# In short: as §1
# [12] = biological target: Fuc(a1-2)[GalNAc(a1-3)]Gal(b1-4)GlcNAc(b1-3)GalNAc
# In short: as §1
# [13] = biological target: Fuc(a1-3)[Gal(b1-4)]Glc6S
# In short: as §1
# [14] = biological target: Fuc(a1-3)[GalNAc(b1-4)]GlcNAc
# In short: as §1
# [15] = biological target: Fuc(a1-4)GlcNAc
# In short: as §1
# [16] = biological target: Gal(a1-3)Gal(b1-3)GlcNAc(b1-3)GalNAc
# In short: as §1
# [17] = biological target: Gal(a1-3)Gal(b1-4)GlcNAc(b1-6)GalNAc
# In short: as §1
# [18] = biological target: Gal(a1-4)Gal(b1-4)GlcNAc(b1-2)Man(a1-3)[Gal(a1-4)Gal(b1-4)GlcNAc(b1-2)Man(a1-6)]Man(b1-4)GlcNAc(b1-4)GlcNAc
# In short: as §1
# [19] = biological target: Gal(b1-3)Gal(b1-4)GlcNAc
# In short: as §1
# [20] = biological target: Gal(b1-3)GlcNAc(b1-2)Man(a1-3)[Gal(b1-3)GlcNAc(b1-2)Man(a1-6)]Man(b1-4)GlcNAc(b1-4)GlcNAc
# In short: as §1
# [21] = biological target: Gal(b1-3)GlcNAc(b1-3)Gal(b1-4)GlcNAc(b1-2)Man(a1-3)[Gal(b1-3)GlcNAc(b1-3)Gal(b1-4)GlcNAc(b1-2)Man(a1-6)]Man(b1-4)GlcNAc(b1-4)GlcNAc
# In short: as §1
# [22] = biological target: Gal(b1-3)[Fuc(a1-4)]GlcNAc(b1-2)Man
# In short: as §1
# [23] = biological target: Gal(b1-3)[Fuc(a1-4)]GlcNAc(b1-3)Gal(b1-3)[Fuc(a1-4)]GlcNAc
# In short: as §1
# [24] = biological target: Gal(b1-3)[Neu5Ac(b2-6)]GalNAc
# In short: as §1
# [25] = biological target: Gal(b1-4)Glc
# In short: as §1
# [26] = biological target: Gal(b1-4)GlcNAc(b1-2)Man
# In short: as §1
# [27] = biological target: Gal(b1-4)GlcNAc(b1-2)Man(a1-6)Man(b1-4)GlcNAc(b1-4)GlcNAc
# In short: as §1
# [28] = biological target: Gal(b1-4)GlcNAc(b1-3)Gal(b1-4)GlcNAc(b1-3)Gal(b1-4)GlcNAc(b1-2)Man(a1-3)[Gal(b1-4)GlcNAc(b1-3)Gal(b1-4)GlcNAc(b1-3)Gal(b1-4)GlcNAc(b1-2)Man(a1-6)]Man(b1-4)GlcNAc(b1-4)[Fuc(a1-6)]GlcNAc
# In short: as §1
# [29] = biological target: Gal(b1-4)GlcNAc(b1-3)Gal(b1-4)GlcNAc(b1-3)Gal(b1-4)GlcNAc(b1-2)[Gal(b1-4)GlcNAc(b1-3)Gal(b1-4)GlcNAc(b1-3)Gal(b1-4)GlcNAc(b1-6)]Man(a1-6)[Gal(b1-4)GlcNAc(b1-3)Gal(b1-4)GlcNAc(b1-3)Gal(b1-4)GlcNAc(b1-2)Man(a1-3)]Man(b1-4)GlcNAc(b1-4)[Fuc(a1-6)]GlcNAc
# In short: as §1
# [30] = biological target: Gal(b1-4)GlcNAc(b1-3)Gal(b1-4)GlcNAc(b1-3)Gal(b1-4)GlcNAc(b1-3)Gal(b1-4)GlcNAc(b1-2)Man(a1-3)[Gal(b1-4)GlcNAc(b1-3)Gal(b1-4)GlcNAc(b1-3)Gal(b1-4)GlcNAc(b1-3)Gal(b1-4)GlcNAc(b1-2)Man(a1-6)]Man(b1-4)GlcNAc(b1-4)GlcNAc
# In short: as §1
# [31] = biological target: Ara(a1-5)Ara(a1-5)Ara(a1-5)Ara(a1-5)Ara(a1-5)Ara
# In short: as §1
# [32] = biological target: Fuc(a1-2)Gal(b1-3)GlcNAc(b1-3)Gal(b1-4)Glc
# In short: as §1
# [33] = biological target: Gal(b1-3)GlcNAc(b1-3)[Gal(b1-4)GlcNAc(b1-6)]Gal(b1-4)Glc
# In short: as §1
# [34] = biological target: Gal(b1-4)GlcNAc(b1-3)[Gal(b1-4)GlcNAc(b1-6)]Gal(b1-4)GlcNAc(b1-3)[Gal(b1-4)GlcNAc(b1-6)]Gal(b1-4)GlcNAc(b1-3)[Gal(b1-4)GlcNAc(b1-6)]Gal(b1-4)GlcNAc(b1-3)[Gal(b1-4)GlcNAc(b1-6)]Gal(b1-4)GlcNAc(b1-3)Gal(b1-4)Glc
# In short: as §1
# [35] = biological target: Gal3S(b1-3)[Fuc(a1-4)]GlcNAc(b1-3)Gal(b1-4)Glc
# In short: as §1
# [36] = biological target: Gal3S(b1-4)GlcNAc(b1-3)Gal
# In short: as §1
# [37] = biological target: Glc(a1-2)Glc(a1-3)Glc(a1-3)Man(a1-2)Man(a1-2)Man(a1-3)[Man(a1-3)[Man(a1-6)]Man(a1-6)]Man(b1-4)GlcNAc
# In short: as §1
# [38] = biological target: Glc(a1-3)Glc
# In short: as §1
# [39] = biological target: Glc(a1-3)Glc(a1-3)Man(a1-2)Man(a1-2)Man(a1-3)[Man(a1-3)[Man(a1-6)]Man(a1-6)]Man(b1-4)GlcNAc
# In short: as §1
# [40] = biological target: Glc(a1-3)Man(a1-2)Man(a1-2)Man(a1-3)[Man(a1-2)Man(a1-3)[Man(a1-2)Man(a1-6)]Man(a1-6)]Man(b1-4)GlcNAc(b1-4)GlcNAc
# In short: as §1
# [41] = biological target: Glc(a1-6)Glc
# In short: as §1
# [42] = biological target: Glc(a1-6)Glc(a1-6)Glc(a1-6)Glc
# In short: as §1
# [43] = biological target: Glc(a1-6)Glc(a1-6)Glc(a1-6)Glc(a1-6)Glc
# In short: as §1
# [44] = biological target: Glc(a1-6)Glc(a1-6)Glc(a1-6)Glc(a1-6)Glc(a1-6)Glc
# In short: as §1
# [45] = biological target: Glc(b1-4)Glc(b1-4)Glc(b1-4)Glc(b1-4)Glc(b1-4)Glc
# In short: as §1
# [46] = biological target: GlcA3S(b1-3)Gal
# In short: as §1
# [47] = biological target: GlcNAc(b1-3)[GlcNAc(b1-6)]Gal(b1-4)GlcNAc(b1-3)[GlcNAc(b1-6)]Gal(b1-4)GlcNAc(b1-3)Gal(b1-4)Glc
# In short: as §1
# [48] = biological target: HexA(a1-3)GalNAc6S(b1-4)GlcA(b1-3)GalNAc6S
# In short: as §1
# [49] = biological target: Man(a1-2)Man
# In short: as §1
# [50] = biological target: Man(a1-3)[Man(a1-6)]Man(b1-4)GlcNAc(b1-4)GlcNAc
# In short: as §1
# [51] = biological target: Man(b1-4)GlcNAc
# In short: as §1
# [52] = biological target: Man6P(a1-3)Man(a1-3)Man(a1-3)Man(a1-2)Man
# In short: as §1
# [53] = biological target: Neu5Ac(a2-3)Gal(b1-3)GalNAc(b1-4)[Neu5Ac(a2-3)]Gal(b1-4)Glc
# In short: as §1
# [54] = biological target: Neu5Ac(a2-3)Gal(b1-3)[Fuc(a1-4)]GlcNAc
# In short: as §1
# [55] = biological target: Neu5Ac(a2-3)Gal(b1-3)[Fuc(a1-4)]GlcNAc(b1-3)Gal(b1-4)Glc
# In short: as §1
# [56] = biological target: Neu5Ac(a2-8)Neu5Ac
# In short: as §1
# [57] = biological target: Neu5Ac9Ac(a2-6)Gal(b1-4)GlcNAc
# In short: as §1
binder,measurement,setting,value
B1,glycan array binding signal (z-score),[1],-0.151
same,glycan array binding signal (z-score),[2],-0.162
same,glycan array binding signal (z-score),[3],-0.157
same,glycan array binding signal (z-score),[4],-0.147
same,glycan array binding signal (z-score),[5],-0.145
same,glycan array binding signal (z-score),[6],-0.156
same,glycan array binding signal (z-score),[7],-0.153
same,glycan array binding signal (z-score),[8],-0.151
same,glycan array binding signal (z-score),[9],-0.157
same,glycan array binding signal (z-score),[10],-0.156
same,glycan array binding signal (z-score),[11],-0.156
same,glycan array binding signal (z-score),[12],-0.155
same,glycan array binding signal (z-score),[13],-0.156
same,glycan array binding signal (z-score),[14],-0.141
same,glycan array binding signal (z-score),[15],-0.151
same,glycan array binding signal (z-score),[16],-0.158
same,glycan array binding signal (z-score),[17],-0.162
same,glycan array binding signal (z-score),[18],-0.132
same,glycan array binding signal (z-score),[19],-0.158
same,glycan array binding signal (z-score),[20],-0.154
same,glycan array binding signal (z-score),[21],-0.136
same,glycan array binding signal (z-score),[22],-0.159
same,glycan array binding signal (z-score),[23],-0.16
same,glycan array binding signal (z-score),[24],-0.154
same,glycan array binding signal (z-score),[25],-0.156
same,glycan array binding signal (z-score),[26],-0.148
same,glycan array binding signal (z-score),[27],-0.156
same,glycan array binding signal (z-score),[28],5.46
same,glycan array binding signal (z-score),[29],4.41
same,glycan array binding signal (z-score),[30],5.39
B2,glycan array binding signal (z-score),[31],-0.069
same,glycan array binding signal (z-score),[32],-0.068
same,glycan array binding signal (z-score),[33],-0.075
same,glycan array binding signal (z-score),[34],-0.066
same,glycan array binding signal (z-score),[35],-0.076
same,glycan array binding signal (z-score),[36],-0.076
same,glycan array binding signal (z-score),[37],0.052
same,glycan array binding signal (z-score),[38],0.041
same,glycan array binding signal (z-score),[39],8.46
same,glycan array binding signal (z-score),[40],-0.171
same,glycan array binding signal (z-score),[41],-0.214
same,glycan array binding signal (z-score),[42],0.133
same,glycan array binding signal (z-score),[43],0.876
same,glycan array binding signal (z-score),[44],1.32
same,glycan array binding signal (z-score),[45],-0.198
same,glycan array binding signal (z-score),[46],-0.074
same,glycan array binding signal (z-score),[47],-0.076
same,glycan array binding signal (z-score),[48],-0.074
same,glycan array binding signal (z-score),[49],-0.076
same,glycan array binding signal (z-score),[50],-0.072
same,glycan array binding signal (z-score),[51],-0.075
same,glycan array binding signal (z-score),[52],-0.075
same,glycan array binding signal (z-score),[53],-0.076
same,glycan array binding signal (z-score),[54],-0.076
same,glycan array binding signal (z-score),[55],-0.076
same,glycan array binding signal (z-score),[56],-0.073
same,glycan array binding signal (z-score),[57],-0.073
